target: AgAbp1; assay: SPOT peptide array binding signal intensity (averaged, normalized) (arbitrary units (background-subtracted, floor 0; scale differs between SH3 domains)); higher = stronger binding of the SH3 domain to the peptide
Procedure, shortened: (§1)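 GST-fused SH3 domains, from four yeast species, were produced in E. coli BL21(DE3) and captured on glutathione Sepharose. Membranes of cellulose carrying synthetic 15-mer peptides, in which cysteines had been replaced by serines, were exposed to each domain at 10 μg/ml overnight at 4°C in TBS-based blocking buffer. After anti-GST antibody, an HRP anti-mouse secondary and luminol, spots were imaged and quantified using Genespotter. Binding signal is normalized and background-subtracted spot intensity, averaged over replicates, in arbitrary units that differ between domains.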

Binder | SPOT peptide array binding signal intensity
TKFRISLGLPVGAIM | 4

target: AgBbc1; assay: as above
Procedure, shortened: as §1

Binder | SPOT peptide array binding signal intensity
TKFRISLGLPVGAIM | 108

target: AgBem1-D1; assay: as above
Procedure, shortened: as §1

Binder | SPOT peptide array binding signal intensity
TKFRISLGLPVGAIM | 429

target: AgBzz1-D1; assay: as above
Procedure, shortened: as §1

Binder | SPOT peptide array binding signal intensity
TKFRISLGLPVGAIM | 100

target: AgBzz1-D2; assay: as above
Procedure, shortened: as §1

Binder | SPOT peptide array binding signal intensity
TKFRISLGLPVGAIM | 109

target: AgCyk3; assay: as above
Procedure, shortened: as §1

Binder | SPOT peptide array binding signal intensity
TKFRISLGLPVGAIM | 66

target: AgFus1; assay: as above
Procedure, shortened: as §1

Binder | SPOT peptide array binding signal intensity
TKFRISLGLPVGAIM | 1490

target: AgHof1; assay: as above
Procedure, shortened: as §1

Binder | SPOT peptide array binding signal intensity
TKFRISLGLPVGAIM | 91.5

target: AgHse1; assay: as above
Procedure, shortened: as §1

Binder | SPOT peptide array binding signal intensity
TKFRISLGLPVGAIM | 911

target: AgLsb1; assay: as above
Procedure, shortened: as §1

Binder | SPOT peptide array binding signal intensity
TKFRISLGLPVGAIM | 28

target: AgLsb4; assay: as above
Procedure, shortened: as §1

Binder | SPOT peptide array binding signal intensity
TKFRISLGLPVGAIM | 513

target: AgMyo5; assay: as above
Procedure, shortened: as §1

Binder | SPOT peptide array binding signal intensity
TKFRISLGLPVGAIM | 3.75

target: AgNbp2; assay: as above
Procedure, shortened: as §1

Binder | SPOT peptide array binding signal intensity
TKFRISLGLPVGAIM | 422

target: AgRvs167; assay: as above
Procedure, shortened: as §1

Binder | SPOT peptide array binding signal intensity
TKFRISLGLPVGAIM | 21.3

target: AgSho1; assay: as above
Procedure, shortened: as §1

Binder | SPOT peptide array binding signal intensity
TKFRISLGLPVGAIM | 548

target: AgSla1-D1-D2; assay: as above
Procedure, shortened: as §1

Binder | SPOT peptide array binding signal intensity
TKFRISLGLPVGAIM | 176

target: AgSla1-D3; assay: as above
Procedure, shortened: as §1

Binder | SPOT peptide array binding signal intensity
TKFRISLGLPVGAIM | 12

target: CaAbp1-D1; assay: as above
Procedure, shortened: as §1

Binder | SPOT peptide array binding signal intensity
TKFRISLGLPVGAIM | 112

target: CaAbp1-D2; assay: as above
Procedure, shortened: as §1

Binder | SPOT peptide array binding signal intensity
TKFRISLGLPVGAIM | 134

target: CaBbc1; assay: as above
Procedure, shortened: as §1

Binder | SPOT peptide array binding signal intensity
TKFRISLGLPVGAIM | 225

target: CaBem1-D1; assay: as above
Procedure, shortened: as §1

Binder | SPOT peptide array binding signal intensity
TKFRISLGLPVGAIM | 199

target: CaBzz1-D1; assay: as above
Procedure, shortened: as §1

Binder | SPOT peptide array binding signal intensity
TKFRISLGLPVGAIM | 592

target: CaBzz1-D2; assay: as above
Procedure, shortened: as §1

Binder | SPOT peptide array binding signal intensity
TKFRISLGLPVGAIM | 334

target: CaCyk3; assay: as above
Procedure, shortened: as §1

Binder | SPOT peptide array binding signal intensity
TKFRISLGLPVGAIM | 162

target: CaFus1; assay: as above
Procedure, shortened: as §1

Binder | SPOT peptide array binding signal intensity
TKFRISLGLPVGAIM | 4760

target: CaHof1; assay: as above
Procedure, shortened: as §1

Binder | SPOT peptide array binding signal intensity
TKFRISLGLPVGAIM | 1.25

target: CaHse1; assay: as above
Procedure, shortened: as §1

Binder | SPOT peptide array binding signal intensity
TKFRISLGLPVGAIM | 193

target: CaLsb1; assay: as above
Procedure, shortened: as §1

Binder | SPOT peptide array binding signal intensity
TKFRISLGLPVGAIM | 31

target: CaLsb4; assay: as above
Procedure, shortened: as §1

Binder | SPOT peptide array binding signal intensity
TKFRISLGLPVGAIM | 280

target: CaMyo5; assay: as above
Procedure, shortened: as §1

Binder | SPOT peptide array binding signal intensity
TKFRISLGLPVGAIM | 69.2

target: CaNbp2; assay: as above
Procedure, shortened: as §1

Binder | SPOT peptide array binding signal intensity
TKFRISLGLPVGAIM | 498

target: CaRvs167; assay: as above
Procedure, shortened: as §1

Binder | SPOT peptide array binding signal intensity
TKFRISLGLPVGAIM | 245

target: CaRvs167-3; assay: as above
Procedure, shortened: as §1

Binder | SPOT peptide array binding signal intensity
TKFRISLGLPVGAIM | 2240

target: CaSho1; assay: as above
Procedure, shortened: as §1

Binder | SPOT peptide array binding signal intensity
TKFRISLGLPVGAIM | 1360

target: CaSla1-D1-D2; assay: as above
Procedure, shortened: as §1

Binder | SPOT peptide array binding signal intensity
TKFRISLGLPVGAIM | 126

target: CaSla1-D3; assay: as above
Procedure, shortened: as §1

Binder | SPOT peptide array binding signal intensity
TKFRISLGLPVGAIM | 602

target: ScAbp1; assay: as above
Procedure, shortened: as §1

Binder | SPOT peptide array binding signal intensity
TKFRISLGLPVGAIM | 13

target: ScBbc1; assay: as above
Procedure, shortened: as §1

Binder | SPOT peptide array binding signal intensity
TKFRISLGLPVGAIM | 17

target: ScBem1-D1; assay: as above
Procedure, shortened: as §1

Binder | SPOT peptide array binding signal intensity
TKFRISLGLPVGAIM | 66

target: ScBzz1-D1; assay: as above
Procedure, shortened: as §1

Binder | SPOT peptide array binding signal intensity
TKFRISLGLPVGAIM | 95

target: ScBzz1-D2; assay: as above
Procedure, shortened: as §1

Binder | SPOT peptide array binding signal intensity
TKFRISLGLPVGAIM | 392

target: ScCyk3; assay: as above
Procedure, shortened: as §1

Binder | SPOT peptide array binding signal intensity
TKFRISLGLPVGAIM | 292

target: ScFus1; assay: as above
Procedure, shortened: as §1

Binder | SPOT peptide array binding signal intensity
TKFRISLGLPVGAIM | 2830

target: ScHof1; assay: as above
Procedure, shortened: as §1

Binder | SPOT peptide array binding signal intensity
TKFRISLGLPVGAIM | 2.5

target: ScHse1; assay: as above
Procedure, shortened: as §1

Binder | SPOT peptide array binding signal intensity
TKFRISLGLPVGAIM | 1460

target: ScLsb1; assay: as above
Procedure, shortened: as §1

Binder | SPOT peptide array binding signal intensity
TKFRISLGLPVGAIM | 19.8

target: ScLsb2; assay: as above
Procedure, shortened: as §1

Binder | SPOT peptide array binding signal intensity
TKFRISLGLPVGAIM | 30

target: ScLsb3; assay: as above
Procedure, shortened: as §1

Binder | SPOT peptide array binding signal intensity
TKFRISLGLPVGAIM | 329

target: ScLsb4; assay: as above
Procedure, shortened: as §1

Binder | SPOT peptide array binding signal intensity
TKFRISLGLPVGAIM | 72

target: ScMyo3; assay: as above
Procedure, shortened: as §1

Binder | SPOT peptide array binding signal intensity
TKFRISLGLPVGAIM | 4

target: ScMyo5; assay: as above
Procedure, shortened: as §1

Binder | SPOT peptide array binding signal intensity
TKFRISLGLPVGAIM | 12

target: ScNbp2; assay: as above
Procedure, shortened: as §1

Binder | SPOT peptide array binding signal intensity
TKFRISLGLPVGAIM | 702

target: ScPex13; assay: as above
Procedure, shortened: as §1

Binder | SPOT peptide array binding signal intensity
TKFRISLGLPVGAIM | 65.5

target: ScRvs167; assay: as above
Procedure, shortened: as §1

Binder | SPOT peptide array binding signal intensity
TKFRISLGLPVGAIM | 80.7

target: ScSho1; assay: as above
Procedure, shortened: as §1

Binder | SPOT peptide array binding signal intensity
TKFRISLGLPVGAIM | 2880

target: ScSla1-D1-D2; assay: as above
Procedure, shortened: as §1

Binder | SPOT peptide array binding signal intensity
TKFRISLGLPVGAIM | 333

target: ScSla1-D3; assay: as above
Procedure, shortened: as §1

Binder | SPOT peptide array binding signal intensity
TKFRISLGLPVGAIM | 122

target: SpAbp1-D1; assay: as above
Procedure, shortened: as §1

Binder | SPOT peptide array binding signal intensity
TKFRISLGLPVGAIM | 68

target: SpBbc1; assay: as above
Procedure, shortened: as §1

Binder | SPOT peptide array binding signal intensity
TKFRISLGLPVGAIM | 55

target: SpBzz1-D1; assay: as above
Procedure, shortened: as §1

Binder | SPOT peptide array binding signal intensity
TKFRISLGLPVGAIM | 537

target: SpBzz1-D2; assay: as above
Procedure, shortened: as §1

Binder | SPOT peptide array binding signal intensity
TKFRISLGLPVGAIM | 5

target: SpCyk3; assay: as above
Procedure, shortened: as §1

Binder | SPOT peptide array binding signal intensity
TKFRISLGLPVGAIM | 55

target: SpHof1; assay: as above
Procedure, shortened: as §1

Binder | SPOT peptide array binding signal intensity
TKFRISLGLPVGAIM | 183

target: SpHof1-2; assay: as above
Procedure, shortened: as §1

Binder | SPOT peptide array binding signal intensity
TKFRISLGLPVGAIM | 78.2

target: SpHof1-3; assay: as above
Procedure, shortened: as §1

Binder | SPOT peptide array binding signal intensity
TKFRISLGLPVGAIM | 760

target: SpHse1; assay: as above
Procedure, shortened: as §1

Binder | SPOT peptide array binding signal intensity
TKFRISLGLPVGAIM | 664

target: SpLsb1; assay: as above
Procedure, shortened: as §1

Binder | SPOT peptide array binding signal intensity
TKFRISLGLPVGAIM | 35.5

target: SpLsb4; assay: as above
Procedure, shortened: as §1

Binder | SPOT peptide array binding signal intensity
TKFRISLGLPVGAIM | 100

target: SpMyo1; assay: as above
Procedure, shortened: as §1

Binder | SPOT peptide array binding signal intensity
TKFRISLGLPVGAIM | 20.5

target: SpNbp2; assay: as above
Procedure, shortened: as §1

Binder | SPOT peptide array binding signal intensity
TKFRISLGLPVGAIM | 1390

target: SpPex13; assay: as above
Procedure, shortened: as §1

Binder | SPOT peptide array binding signal intensity
TKFRISLGLPVGAIM | 239

target: SpRvs167; assay: as above
Procedure, shortened: as §1

Binder | SPOT peptide array binding signal intensity
TKFRISLGLPVGAIM | 39.2

target: SpSla1-D1-D2; assay: as above
Procedure, shortened: as §1

Binder | SPOT peptide array binding signal intensity
TKFRISLGLPVGAIM | 6

target: SpSla1-D3; assay: as above
Procedure, shortened: as §1

Binder | SPOT peptide array binding signal intensity
TKFRISLGLPVGAIM | 51.5
